Results as given in PubChem BioAssay AID1578 (Sanford-Burnham Center for Chemical Genomics, 2009).
Out of some 290,000 compounds screened, about 3,000 (1%) were called active. This excerpt belongs to a sample that is enriched for actives. Unmarked numbers belong to inactive results. Cut-off read from the data, not from the text of the source: active = inhibition mostly above about 36% (no sharp cut-off); inactive = mostly below about 34%.

Experiment: NOD1 signaling inhibitors, primary screen, cell-based, luminescence, uHTS (AID 1578);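 note: HEK-293T reporter cells stimulated with the NOD1 agonist gamma-tri-DAP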
Settings: NOD1-driven NF-kB luciferase reporter cells, at 4 µM, stronger effect = higher value

SMILES | inhibition
C=C(C)Cn1c(=O)n(CC2CS2)c2ccccc21 (centres undefined) | 8.9%
Cc1ccc(-c2cc(-c3ccc(C)cc3)[n+](C)o2)cc1 | 26.6%
CC1CCN(S(=O)(=O)c2ccc(NN=C(C#N)C#N)cc2)CC1 | -29.8%
CN(Cc1ccccc1)Cc1ccccc1OC(=O)N(C)C | 2.4%
CCCCCCn1c(=O)c(C(=O)Nc2ccncc2)c(O)c2ccccc21 | 63.9% (active)
CCCCOP(=O)(OCCCC)/C(C#N)=C(/C)O | -14.2%
CCOc1ccc(-n2c(O)c(C=Nc3ccc(NC(C)=O)cc3)c(=O)[nH]c2=O)cc1 | -7.1%
CC(C)n1c(O)c(C2c3cc(Cl)ccc3Oc3[nH]c(=O)n(C(C)C)c(=O)c32)c(=O)[nH]c1=O (centres undefined) | 61.3% (active)
Cc1cc(N2CCCC2)ccc1C=C(C#N)C#N | -24.7%
CCn1c(O)c(/C=N/NC(=O)c2ccncc2)c(=O)[nH]c1=S | 2.7%
COc1cc(/C=C(/C)[N+](=O)[O-])ccc1OCc1ccccc1Cl | 86.8% (active)
O=C(CNC(=O)OCc1ccccc1)NCC(=O)Nc1ccc(Br)cc1C(=O)c1ccccc1 | 22%
CC(=O)OC(C)(C)/C=C/C(=O)C(C)(O)C1[C@H](O)C[C@@]2(C)C3CC=C4C(CC[C@@H](O)C4(C)C)[C@]3(CO)C(=O)C[C@]12C (some centres undefined) | 12%
CCOC(=O)c1ccc(NC(=O)c2c(O)[nH]c(=O)[nH]c2=O)cc1 | -19%
CC(C)n1c(=O)c(C=Nc2ccc(S(N)(=O)=O)cc2)c(O)n(Cc2ccco2)c1=O | -37.7%
C=CCn1c(O)c(C(CC)=NCCc2ccccc2)c(=O)[nH]c1=O | -24.2%
CC(=O)c1c(O)n(-c2cccc(Cl)c2)c(=O)[nH]c1=O (tested in a mixture with another compound) | 1.2%
CC1CCCCN1Cc1c[nH]c2ccccc12 (centres undefined) | -3.8%
CC(C)CN1CCN(Cc2ccc(C(F)(F)F)cc2)CC1CCO (centres undefined) | -10.4%
O=c1cccc2n1CC1CC2CN(C(c2cccc(F)c2)c2sc3ncnn3c2O)C1 (centres undefined) | -12.7%

SMILES | inhibition
Cc1ccc(N2C(=O)CC(=O)NC2=O)cc1 | -5.6%
O=C(CSC1c2ccccc2-c2ccccc21)N/N=C/c1ccccc1C(=O)O | -22.4%
CCN(CC)S(=O)(=O)c1ccc(C(=O)NC2CN3CCC2CC3)cc1 (centres undefined) | 7.1%
Oc1cccc(/C=N/NP(=S)(c2ccccc2)c2ccccc2)c1 | -0.8%
O=C(CSC1c2ccccc2-c2ccccc21)N/N=C/c1ccccc1O | 80.9% (active)
CCc1ccc(N2C(=O)NC(=O)/C(=C\C=C\c3ccco3)C2=O)cc1 | 89.4% (active)
O=C(Nc1cccc(Cl)c1)c1c(O)c2c(n(Cc3ccccc3)c1=O)CCCC2 | -38.5%
CCCCCn1c(=O)c(C(=O)Nc2ccncc2)c(O)c2ccccc21 | 69.7% (active)
Cc1cc(C=C2C(=O)NC(=S)NC2=O)c(C)n1C1CCCC1 | 24.9%
C=CCn1c(O)c(C(CC)=NCc2cc(OC)cc(OC)c2)c(=O)[nH]c1=O | 0.2%
CCC1(OC(=O)CN)C(=O)OCc2c1cc1n(c2=O)Cc2cc3ccccc3nc2-1 (centres undefined) | 71.2% (active)
c1cncc(C2CCCCN2)c1 (centres undefined) | -6.3%
Cc1nn(-c2ccccc2)c2c1CC1(C(=O)N(C)C(=O)N(C)C1=O)C1CCCCN21 (centres undefined) | -10.6%
CCCCCn1c(=O)c(C(=O)Nc2nc(CC(=O)OCC)cs2)c(O)c2ccccc21 | -28.8%
CCOc1nc(NC(C)C)nc(N2CC3CC(C2)c2cccc(=O)n2C3)n1 (centres undefined) | -38.6%
O=[N+]([O-])c1ccc(N2CCNCC2)cc1Sc1ccccn1 | -12.4%
CCN(CC)CCCN=Cc1c(O)n(CCc2ccc(F)cc2)c(=O)[nH]c1=O | 19.7%
CN1C(=O)/C(=C/C=C/c2ccco2)C(=O)NC1=S | -4.7%
COC(=O)c1c(C)n(Cc2ccccc2)c2ccc(O)cc12 | 19.6%
Cc1ncc(CN2CCCC(C(=O)c3sccc3C)C2)s1 (centres undefined) | -24.9%

SMILES | inhibition
COCCCN=Cc1c(O)[nH]c(=S)[nH]c1=O | -7.3%
CCN(CC)CCN=Cc1c(O)n(Cc2ccco2)c(=O)[nH]c1=O | -5.5%
Cc1ccc(N2C(=O)NC(=O)/C(=C/C=C/c3ccco3)C2=O)cc1 | 87.4% (active)
CN(C)C(=O)Oc1ccc2c(c1)O/C(=C\c1cccc([N+](=O)[O-])c1)C2=O | -9.1%
O=C1NC(c2cccnc2)Nc2sc3c(c21)CCCC3 (centres undefined) | -24.5%
O=S(=O)(c1ccc(Cl)cc1Cl)N1CCCC1c1cccnc1 (centres undefined) | -4.1%
CCCCN1C(=O)/C(=C/C=C/c2ccco2)C(=O)NC1=S | -32.6%
O=C1NC(=O)N(Cc2ccccc2)C(=O)/C1=C\C=C\c1ccco1 | 61.5% (active)
Cc1ccsc1C(=O)C1CCCN(Cc2cnc(N3CCCC3)s2)C1 (centres undefined) | 11.2%
CCNC(=O)[C@H]1O[C@@H](n2cnc3c(N)ncnc32)[C@H](O)[C@@H]1O | -5.6%
O=Cc1cn(Cc2c(F)cccc2Cl)c2ccccc12 | 66% (active)
Cc1cc(=O)oc2cc(OCC(=O)N3CCC(C(=O)O)(c4ccccc4)CC3)ccc12 | -7.5%
O=S(=O)(c1ccc(Cl)cc1)N1CN2CCN(C2)C1 | -10.2%
CN(CCCCC(=O)/C=N/O)Cc1ccccc1 (tested in a mixture with another compound) | -7.6%
Cc1c(-c2cccc(Cl)c2)nc2ccccc2c1C(=O)N1CCC2(CC1)OCCO2 | -11.2%
Cc1ccsc1C(=O)C1CCCN(Cc2cnc(N3CCOCC3)s2)C1 (centres undefined) | 46.6% (active)
CCCCCn1c(=O)c(C(=O)Nc2cccc(C)c2)c(O)c2ccccc21 | -15.2%
Cc1cccc(N2CCN(CCc3ccccc3)CC2)c1C | 11.9%
CCCCCCn1c(=O)c(C(=O)Nc2nc(CC(=O)OCC)cs2)c(O)c2ccccc21 | 58.7% (active)
